Results published in PubChem BioAssay (NCI).
Compounds without any hit were thinned out: in the full panel of roughly 83,000, 20% have a hit.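 48-hour exposure, single concentration, 96-well plates; percent growth endpoint where 0 means no net growth. Active: below 10.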 Calls of active or inactive are those of the source.

Assays:
Test in all cases: NCI-60 one-dose screen, 48 h (100 = growth as untreated, 0 = no growth, -100 = all killed)
Settings in all cases: 10 µM unless noted
HCT-15 colon = system: HCT-15 colon
HT29 colon = system: HT29 colon
SNB-75 CNS = system: SNB-75 CNS
SNB-19 CNS = system: SNB-19 CNS
U251 CNS = system: U251 CNS
PC-3 prostate = system: PC-3 prostate
SK-MEL-5 melanoma = system: SK-MEL-5 melanoma
UACC-62 melanoma = system: UACC-62 melanoma
LOX IMVI melanoma = system: LOX IMVI melanoma
SK-MEL-28 melanoma = system: SK-MEL-28 melanoma

Measured: growth

COC12C=C/C(=C(/C(=O)OCc3ccncn3)C(=O)CCCCCCCCC3(OC)C=C/C(=C(/C(=O)OCc4ccncn4)C(=O)CCCCCCCC1)O3)O2
active: HCT-15 colon -28.5% | SNB-19 CNS 7.75% | U251 CNS 0.453% | PC-3 prostate -36.7% | SK-MEL-5 melanoma -88.1% | UACC-62 melanoma -47.4% | LOX IMVI melanoma -54.8% | SK-MEL-28 melanoma -19.2%
inactive: HT29 colon 12.5% | SNB-75 CNS 48.7%

CCN1C(=O)N(CC)C2C1NN=c1s/c(=C\c3ccccc3F)c(=O)n12 (stereo not given)
active: HCT-15 colon 8.45% | HT29 colon 1.76% | U251 CNS 1.71% | SK-MEL-5 melanoma -21.1%
inactive: SNB-75 CNS 10.8% | SNB-19 CNS 31% | PC-3 prostate 25.1% | UACC-62 melanoma 34.4% | LOX IMVI melanoma 15.8% | SK-MEL-28 melanoma 61.2%

CC(=O)c1c(C)nc(SCC(=O)Nc2cccc(O)c2)n1-c1ccc(Cl)cc1
inactive: HCT-15 colon 95% | HT29 colon 102% | SNB-75 CNS 62.8% | SNB-19 CNS 92% | U251 CNS 91.9% | PC-3 prostate 89.6% | SK-MEL-5 melanoma 93.2% | LOX IMVI melanoma 104% | SK-MEL-28 melanoma 106%

COc1cc2c(cc1OC)C(C)N(S(N)(=O)=O)CC2 (stereo not given)
inactive: HCT-15 colon 102% | HT29 colon 99.8% | SNB-75 CNS 87.6% | SNB-19 CNS 97.6% | U251 CNS 114% | PC-3 prostate 89% | SK-MEL-5 melanoma 105% | LOX IMVI melanoma 102% | SK-MEL-28 melanoma 106%

COc1ccc(Cc2cnc(NC(=O)c3cc(C)oc3C)s2)cc1
inactive: HCT-15 colon 26.9% | HT29 colon 13.6% | SNB-19 CNS 38.7% | U251 CNS 35.8% | PC-3 prostate 39.3% | SK-MEL-5 melanoma 25.8% | UACC-62 melanoma 27.1% | LOX IMVI melanoma 39.9% | SK-MEL-28 melanoma 54.3%
active: SNB-75 CNS -8.41%

CCOC(=O)C(=O)C(C(=O)OCC)c1ccccc1 (stereo not given)
inactive: HCT-15 colon 108% | HT29 colon 116% | SNB-75 CNS 107% | SNB-19 CNS 103% | U251 CNS 112% | PC-3 prostate 101% | SK-MEL-5 melanoma 106% | LOX IMVI melanoma 106% | SK-MEL-28 melanoma 109%

N#Cc1c(-c2ccc(Cl)cc2)c(C#N)c2c(C#N)c(N)nn2c1N
inactive: HCT-15 colon 88.2% | HT29 colon 83.3% | SNB-75 CNS 74.8% | SNB-19 CNS 88.2% | U251 CNS 87.9% | PC-3 prostate 65.2% | SK-MEL-5 melanoma 87.9% | UACC-62 melanoma 72.9% | LOX IMVI melanoma 76.6% | SK-MEL-28 melanoma 99.3%

COCCNC(=O)Nc1ccc2nc(-c3cccs3)c(-c3cccs3)nc2c1
inactive: HCT-15 colon 90.9% | HT29 colon 87.8% | SNB-75 CNS 81.6% | SNB-19 CNS 95.5% | U251 CNS 96.7% | PC-3 prostate 79.2% | SK-MEL-5 melanoma 89.5% | UACC-62 melanoma 85.1% | LOX IMVI melanoma 82.8% | SK-MEL-28 melanoma 96.7%

CCOC(=O)c1c(NC(=O)c2cccc(C(F)(F)F)c2)sc2c(CN(C)C)c(O)ccc12
inactive: HCT-15 colon 10.6% | HT29 colon 13.5% | SNB-75 CNS 83% | SNB-19 CNS 88.4% | U251 CNS 16.5% | PC-3 prostate 60.3% | SK-MEL-5 melanoma 93.6% | UACC-62 melanoma 102% | LOX IMVI melanoma 16.5% | SK-MEL-28 melanoma 17%

CN1C(=O)/C(=C\c2nc([P+](c3ccccc3)(c3ccccc3)c3ccccc3)c(N3CCOCC3)o2)SC1=S
inactive: HCT-15 colon 91.3% | HT29 colon 98.3% | SNB-75 CNS 92.1% | SNB-19 CNS 12.5% | U251 CNS 66.2% | PC-3 prostate 46.1% | SK-MEL-5 melanoma 78.4% | LOX IMVI melanoma 86.1% | SK-MEL-28 melanoma 11%

Cc1nc2sc(C(=O)Nc3ccc(Br)cc3)c(N)c2cc1C(O)c1ccccc1 (stereo not given)
inactive: HCT-15 colon 34.7% | HT29 colon 36.7% | SNB-75 CNS 62.6% | SNB-19 CNS 67.7% | U251 CNS 54% | PC-3 prostate 61.4% | UACC-62 melanoma 41.8% | LOX IMVI melanoma 61.3%

Nc1nc2ccccc2c2c(=O)c3cccc(Cl)c3sc12
inactive: HCT-15 colon 59% | HT29 colon 92.7% | SNB-75 CNS 89.2% | SNB-19 CNS 92.6% | U251 CNS 77.3% | PC-3 prostate 78.5% | UACC-62 melanoma 85.7% | LOX IMVI melanoma 90.2% | SK-MEL-28 melanoma 108%

CCOc1ccc(NC(=O)CSc2oc(-c3ccccc3)nc2S(=O)(=O)c2ccc(C)cc2)cc1
inactive: HCT-15 colon 63.8% | HT29 colon 50.9% | SNB-75 CNS 45.3% | SNB-19 CNS 70.7% | U251 CNS 41.2% | PC-3 prostate 62.3% | UACC-62 melanoma 66.2% | LOX IMVI melanoma 54.1% | SK-MEL-28 melanoma 79.3%

O=C1c2c(c3c4ccccc4[nH]c3c3ccc4ccccc4c23)C(=O)N1CCN1CCNCC1
active: HCT-15 colon -45.2% | HT29 colon -14.6% | U251 CNS -11.2% | LOX IMVI melanoma -87.2%
inactive: SNB-75 CNS 85% | SNB-19 CNS 74.3% | PC-3 prostate 56.6% | SK-MEL-5 melanoma 73.5% | SK-MEL-28 melanoma 100%

O=[N+]([O-])c1ccc(O)cc1Br
inactive: HCT-15 colon 101% | HT29 colon 92.6% | SNB-75 CNS 92.7% | SNB-19 CNS 98.6% | U251 CNS 103% | PC-3 prostate 88.8% | UACC-62 melanoma 105% | LOX IMVI melanoma 95.4%

CN(C)Cc1ccc(O)c(C(=O)O)c1
inactive: HCT-15 colon 107% | HT29 colon 107% | SNB-75 CNS 108% | SNB-19 CNS 109% | U251 CNS 93.3% | PC-3 prostate 105% | SK-MEL-5 melanoma 108% | LOX IMVI melanoma 99.4% | SK-MEL-28 melanoma 119%

N#CC1=C(N)Oc2c(sc3c(Br)cccc23)C1c1ccc(Cl)cc1 (stereo not given)
inactive: SNB-19 CNS 37% | PC-3 prostate 17.3% | UACC-62 melanoma 10.3% | LOX IMVI melanoma 23.3% | SK-MEL-28 melanoma 44.8%
active: HCT-15 colon 8.47% | HT29 colon -14.2% | SNB-75 CNS 4.29% | U251 CNS 7.28%

COC(=O)[C@]1(C)CCC[C@]2(C)[C@H]3C[C@H]4C(C(C)C)=C[C@]3(CC[C@H]21)[C@@H]1C(=O)CC[C@H](OCCC#N)[C@@H]14
inactive: HCT-15 colon 84.9% | HT29 colon 69.6% | SNB-75 CNS 87.6% | SNB-19 CNS 89.6% | U251 CNS 77.6% | PC-3 prostate 34.5% | UACC-62 melanoma 69.3% | LOX IMVI melanoma 90.3% | SK-MEL-28 melanoma 101%

Nc1cnc(C(=O)NNc2nc3cc(F)ccc3n3cccc23)cn1
inactive: HCT-15 colon 24.8% | HT29 colon 35% | SNB-75 CNS 87.2% | SNB-19 CNS 36.1% | U251 CNS 36.7% | PC-3 prostate 47.2% | UACC-62 melanoma 22.7% | LOX IMVI melanoma 22% | SK-MEL-28 melanoma 40%

O=C(CN1C(=O)NC2NC(=O)NC21)N/N=C/c1ccccc1[N+](=O)[O-] (stereo not given)
inactive: HCT-15 colon 103% | HT29 colon 112% | SNB-75 CNS 83.3% | SNB-19 CNS 96.8% | U251 CNS 107% | PC-3 prostate 101% | UACC-62 melanoma 90.1% | LOX IMVI melanoma 102% | SK-MEL-28 melanoma 107%

CC(=O)N1N=C(c2ccc(Nc3nc(Nc4ccccc4)nc(Nc4ccccc4)n3)cc2)CC1c1cccc([N+](=O)[O-])c1 (stereo not given)
inactive: HCT-15 colon 110% | HT29 colon 100% | SNB-75 CNS 79.7% | SNB-19 CNS 86.1% | U251 CNS 97.7% | PC-3 prostate 80.6% | SK-MEL-5 melanoma 87.4% | LOX IMVI melanoma 86.9% | SK-MEL-28 melanoma 115%

Nc1nc(-c2ccc(Cl)cc2)nc2c1sc(=S)n2-c1ccccc1
inactive: HCT-15 colon 60.1% | HT29 colon 47.9% | SNB-19 CNS 37.9% | U251 CNS 17.7% | PC-3 prostate 62.1% | UACC-62 melanoma 46.9% | LOX IMVI melanoma 29.4% | SK-MEL-28 melanoma 55.7%
active: SNB-75 CNS -30.5%

N#Cc1ccc(O)c(C2=NCC(c3ccccc3)O2)c1 (stereo not given)
inactive: HCT-15 colon 20.8% | HT29 colon 46.2% | SNB-75 CNS 74.9% | SNB-19 CNS 46% | U251 CNS 19.6% | PC-3 prostate 31.6% | UACC-62 melanoma 37.8% | LOX IMVI melanoma 25.9% | SK-MEL-28 melanoma 86.4%

CC1=NC2=Nn3c(c4cnn(-c5ccccc5)c4n/c3=N\N)NN2C(c2ccccc2)=C1
inactive: HCT-15 colon 99% | HT29 colon 98.6% | SNB-75 CNS 67% | SNB-19 CNS 98.4% | U251 CNS 99% | PC-3 prostate 90.5% | UACC-62 melanoma 77.6% | LOX IMVI melanoma 92% | SK-MEL-28 melanoma 102%

N#CC1=C(N)Oc2c(ccc3ccccc23)C1c1ccccc1 (stereo not given)
active: HCT-15 colon 8.12% | HT29 colon -2.07% | U251 CNS 9.37% | PC-3 prostate 6.19% | LOX IMVI melanoma 7.97%
inactive: SNB-75 CNS 35.6% | SNB-19 CNS 26.6% | UACC-62 melanoma 26.9%

Cc1ccc(C2=Nc3c(N)ncnc3NC(c3cccc(Nc4ccnc5cc(C(F)(F)F)ccc45)c3)C2)cc1 (stereo not given)
active: HCT-15 colon 6.14% | HT29 colon 5.98%
inactive: SNB-75 CNS 21.7% | SNB-19 CNS 43.6% | U251 CNS 31.1% | PC-3 prostate 16.1% | UACC-62 melanoma 48.7% | LOX IMVI melanoma 26.7% | SK-MEL-28 melanoma 52.3%

O=C1C(Cl)=C(Nc2ccc(S(=O)(=O)N3CCOCC3)cc2)C(=O)c2ccccc21
inactive: HCT-15 colon 36.2% | HT29 colon 49.2% | SNB-75 CNS 71.3% | SNB-19 CNS 96.9% | U251 CNS 44.6% | PC-3 prostate 46% | UACC-62 melanoma 29.7% | LOX IMVI melanoma 35.3% | SK-MEL-28 melanoma 47.5%

COC(=O)C1Cc2ccccc2CN1C(=O)c1ccc2c(c1)Cc1ccccc1-2 (stereo not given)
inactive: HCT-15 colon 22.4% [50 µM] | HT29 colon 23.1% [50 µM] | SNB-75 CNS 60.8% [50 µM] | SNB-19 CNS 43.7% [50 µM] | U251 CNS 32.3% [50 µM] | PC-3 prostate 21.2% [50 µM] | UACC-62 melanoma 33.3% [50 µM] | LOX IMVI melanoma 35.8% [50 µM] | SK-MEL-28 melanoma 47.8% [50 µM]
